Results on three molecules are retold here after PubChem BioAssay AID651871 (Sanford-Burnham Center for Chemical Genomics, 2012).

For the assay, the system named is H9c2. Nature of the assay: cardiomyocyte survival under oxidative or metabolic stress – cell-based, panel, H9c2 and HL-1, ATP luminescence, set 2, SAR follow-up (AID 651871).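 Note: cells exposed to stressor for 2 h before ATP readout; reference of the scale not given here.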 The settings on record: H9c2/HL-1 cardiomyocytes, 2-deoxyglucose stress, with 2-deoxyglucose; run 3, at 79 µM (top of the series).

Where “and” joins values, the source holds several entries; their conditions need not be identical. Equal entries are not always repeated.

For the molecule `COc1ccc2c(c1OC)C(=O)N1c3ccccc3C(=O)N(Cc3cccc(Cl)c3Cl)C21` (stereo not drawn), the activity (protection/inhibition) was 71.2% and 81.8% and -10.3%. Next, `CCOC(=O)c1cccc(NC(=O)CNC(=O)c2cc(-c3cc(OC)c(OC)c(OC)c3)nc3ccccc23)c1`: 92.4%. The result for `COc1ccc2nc(-c3cc(OC)c(OC)c(OC)c3)cc(C(=O)NCC(=O)Nc3ccc(C(C)=O)cc3)c2c1` reads 75.4%.
